The full data set covers some 7,900 targets. This sample favours those with a hit. About 0.6% of all pairs of compound and target were hits. A number with no mark means an inactive call.

Chain of UniProt Q92878 (Q92878 whole entry, looked up): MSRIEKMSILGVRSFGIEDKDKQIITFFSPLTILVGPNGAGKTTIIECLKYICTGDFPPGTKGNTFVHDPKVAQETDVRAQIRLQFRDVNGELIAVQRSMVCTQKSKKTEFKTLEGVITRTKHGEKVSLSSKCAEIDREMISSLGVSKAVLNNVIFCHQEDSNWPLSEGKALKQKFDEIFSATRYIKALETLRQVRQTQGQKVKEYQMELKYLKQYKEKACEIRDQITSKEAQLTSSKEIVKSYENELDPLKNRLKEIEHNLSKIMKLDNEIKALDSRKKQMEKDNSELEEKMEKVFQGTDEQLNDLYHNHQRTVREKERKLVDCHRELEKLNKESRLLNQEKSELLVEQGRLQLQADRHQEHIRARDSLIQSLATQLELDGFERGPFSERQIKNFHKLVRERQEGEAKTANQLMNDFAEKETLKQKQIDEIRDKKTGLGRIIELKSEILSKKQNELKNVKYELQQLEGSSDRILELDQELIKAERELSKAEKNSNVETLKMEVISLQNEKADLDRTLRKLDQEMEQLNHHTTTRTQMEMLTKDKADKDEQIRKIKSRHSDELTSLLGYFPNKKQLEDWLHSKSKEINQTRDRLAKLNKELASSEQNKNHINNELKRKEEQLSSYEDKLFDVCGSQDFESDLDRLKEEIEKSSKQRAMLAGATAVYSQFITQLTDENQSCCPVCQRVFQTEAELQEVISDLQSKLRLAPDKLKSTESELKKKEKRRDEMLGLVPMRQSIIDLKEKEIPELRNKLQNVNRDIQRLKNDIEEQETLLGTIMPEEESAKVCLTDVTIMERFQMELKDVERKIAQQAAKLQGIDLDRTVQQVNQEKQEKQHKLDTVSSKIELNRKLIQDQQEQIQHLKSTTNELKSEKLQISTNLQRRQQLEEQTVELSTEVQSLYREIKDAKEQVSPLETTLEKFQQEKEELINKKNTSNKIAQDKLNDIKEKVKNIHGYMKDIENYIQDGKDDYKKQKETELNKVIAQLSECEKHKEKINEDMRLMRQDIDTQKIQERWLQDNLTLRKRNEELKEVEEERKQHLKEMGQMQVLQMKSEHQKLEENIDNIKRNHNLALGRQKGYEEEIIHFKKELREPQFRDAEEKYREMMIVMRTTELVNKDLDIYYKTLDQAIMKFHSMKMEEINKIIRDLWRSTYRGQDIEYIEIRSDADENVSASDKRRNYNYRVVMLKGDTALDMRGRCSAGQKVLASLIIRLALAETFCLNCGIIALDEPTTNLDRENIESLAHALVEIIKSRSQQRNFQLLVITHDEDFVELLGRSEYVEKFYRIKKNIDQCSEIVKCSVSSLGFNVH
Chain of UniProt Q8N122 (Q8N122 whole entry, looked up): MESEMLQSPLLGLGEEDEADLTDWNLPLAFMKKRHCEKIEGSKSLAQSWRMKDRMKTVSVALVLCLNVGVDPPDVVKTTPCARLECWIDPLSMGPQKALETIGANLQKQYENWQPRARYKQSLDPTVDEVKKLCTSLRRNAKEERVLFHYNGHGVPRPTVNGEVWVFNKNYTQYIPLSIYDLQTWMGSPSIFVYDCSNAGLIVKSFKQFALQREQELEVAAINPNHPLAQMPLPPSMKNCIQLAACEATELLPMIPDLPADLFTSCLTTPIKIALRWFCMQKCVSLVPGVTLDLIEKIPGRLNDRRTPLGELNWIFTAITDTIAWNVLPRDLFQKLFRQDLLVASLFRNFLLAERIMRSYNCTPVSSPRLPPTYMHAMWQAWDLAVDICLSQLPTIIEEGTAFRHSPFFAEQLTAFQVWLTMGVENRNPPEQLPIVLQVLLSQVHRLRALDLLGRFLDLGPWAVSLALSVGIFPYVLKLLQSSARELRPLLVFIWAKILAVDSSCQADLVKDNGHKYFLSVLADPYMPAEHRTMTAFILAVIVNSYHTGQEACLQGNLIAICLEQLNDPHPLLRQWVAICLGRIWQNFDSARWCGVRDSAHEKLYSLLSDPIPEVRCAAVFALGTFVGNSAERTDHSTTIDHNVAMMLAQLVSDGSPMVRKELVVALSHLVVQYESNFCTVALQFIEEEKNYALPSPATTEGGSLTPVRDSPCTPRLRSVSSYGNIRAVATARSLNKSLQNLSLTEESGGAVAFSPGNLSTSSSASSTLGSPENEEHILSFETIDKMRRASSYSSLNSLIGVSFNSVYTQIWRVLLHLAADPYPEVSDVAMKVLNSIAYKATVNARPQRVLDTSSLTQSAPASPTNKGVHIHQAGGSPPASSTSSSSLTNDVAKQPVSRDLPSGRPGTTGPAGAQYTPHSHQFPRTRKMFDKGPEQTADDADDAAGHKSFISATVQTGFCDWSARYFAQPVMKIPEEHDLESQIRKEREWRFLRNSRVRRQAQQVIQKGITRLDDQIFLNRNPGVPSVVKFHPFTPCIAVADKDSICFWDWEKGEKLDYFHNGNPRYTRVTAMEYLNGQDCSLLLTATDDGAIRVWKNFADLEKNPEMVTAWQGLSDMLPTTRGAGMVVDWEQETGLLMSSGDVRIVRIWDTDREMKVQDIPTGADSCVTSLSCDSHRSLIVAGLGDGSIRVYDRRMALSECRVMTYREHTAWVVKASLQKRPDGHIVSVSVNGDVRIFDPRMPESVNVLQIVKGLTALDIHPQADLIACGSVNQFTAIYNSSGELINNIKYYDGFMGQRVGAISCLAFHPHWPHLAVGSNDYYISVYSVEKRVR
Chain of UniProt Q9NTZ6 (Q9NTZ6 whole entry, looked up): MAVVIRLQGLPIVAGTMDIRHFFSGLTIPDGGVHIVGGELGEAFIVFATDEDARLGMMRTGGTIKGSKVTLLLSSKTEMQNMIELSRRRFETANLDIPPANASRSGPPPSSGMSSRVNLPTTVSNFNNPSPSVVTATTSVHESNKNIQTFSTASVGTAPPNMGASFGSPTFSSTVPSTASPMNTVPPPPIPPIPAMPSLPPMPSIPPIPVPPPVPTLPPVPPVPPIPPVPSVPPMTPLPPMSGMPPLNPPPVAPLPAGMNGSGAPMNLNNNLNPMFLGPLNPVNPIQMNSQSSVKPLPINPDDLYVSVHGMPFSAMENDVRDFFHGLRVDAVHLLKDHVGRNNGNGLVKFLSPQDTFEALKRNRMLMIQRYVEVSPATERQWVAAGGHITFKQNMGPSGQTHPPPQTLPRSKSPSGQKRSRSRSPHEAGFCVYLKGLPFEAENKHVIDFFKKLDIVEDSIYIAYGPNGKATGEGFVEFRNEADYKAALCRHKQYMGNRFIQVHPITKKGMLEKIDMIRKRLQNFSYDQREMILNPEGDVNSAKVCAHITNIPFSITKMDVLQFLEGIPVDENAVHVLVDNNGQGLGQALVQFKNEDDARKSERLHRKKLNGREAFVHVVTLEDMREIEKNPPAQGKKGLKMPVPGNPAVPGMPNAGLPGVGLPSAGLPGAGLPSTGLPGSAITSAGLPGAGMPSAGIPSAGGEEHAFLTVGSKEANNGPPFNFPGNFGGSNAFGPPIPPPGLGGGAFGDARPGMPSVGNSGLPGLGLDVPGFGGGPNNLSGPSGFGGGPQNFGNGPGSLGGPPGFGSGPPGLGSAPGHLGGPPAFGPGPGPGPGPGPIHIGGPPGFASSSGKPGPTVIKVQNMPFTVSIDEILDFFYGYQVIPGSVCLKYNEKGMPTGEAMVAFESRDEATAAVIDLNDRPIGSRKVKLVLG
Chain of UniProt Q9BVS4 (Q9BVS4 whole entry, looked up): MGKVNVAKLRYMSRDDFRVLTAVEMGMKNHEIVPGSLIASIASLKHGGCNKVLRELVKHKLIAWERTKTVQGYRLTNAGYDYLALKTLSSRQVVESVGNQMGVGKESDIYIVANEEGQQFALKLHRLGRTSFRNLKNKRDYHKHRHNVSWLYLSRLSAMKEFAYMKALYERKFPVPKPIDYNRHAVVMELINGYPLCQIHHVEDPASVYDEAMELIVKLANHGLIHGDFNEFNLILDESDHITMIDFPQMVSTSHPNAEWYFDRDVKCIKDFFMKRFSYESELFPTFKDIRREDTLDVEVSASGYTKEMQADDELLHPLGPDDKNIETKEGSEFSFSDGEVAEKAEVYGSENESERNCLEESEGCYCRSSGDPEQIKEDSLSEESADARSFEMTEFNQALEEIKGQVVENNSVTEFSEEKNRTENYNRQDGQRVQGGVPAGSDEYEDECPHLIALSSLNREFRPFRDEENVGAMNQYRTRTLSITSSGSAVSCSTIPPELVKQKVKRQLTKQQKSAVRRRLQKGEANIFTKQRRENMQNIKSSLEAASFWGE
Chain of UniProt O75582 (O75582 whole entry, looked up): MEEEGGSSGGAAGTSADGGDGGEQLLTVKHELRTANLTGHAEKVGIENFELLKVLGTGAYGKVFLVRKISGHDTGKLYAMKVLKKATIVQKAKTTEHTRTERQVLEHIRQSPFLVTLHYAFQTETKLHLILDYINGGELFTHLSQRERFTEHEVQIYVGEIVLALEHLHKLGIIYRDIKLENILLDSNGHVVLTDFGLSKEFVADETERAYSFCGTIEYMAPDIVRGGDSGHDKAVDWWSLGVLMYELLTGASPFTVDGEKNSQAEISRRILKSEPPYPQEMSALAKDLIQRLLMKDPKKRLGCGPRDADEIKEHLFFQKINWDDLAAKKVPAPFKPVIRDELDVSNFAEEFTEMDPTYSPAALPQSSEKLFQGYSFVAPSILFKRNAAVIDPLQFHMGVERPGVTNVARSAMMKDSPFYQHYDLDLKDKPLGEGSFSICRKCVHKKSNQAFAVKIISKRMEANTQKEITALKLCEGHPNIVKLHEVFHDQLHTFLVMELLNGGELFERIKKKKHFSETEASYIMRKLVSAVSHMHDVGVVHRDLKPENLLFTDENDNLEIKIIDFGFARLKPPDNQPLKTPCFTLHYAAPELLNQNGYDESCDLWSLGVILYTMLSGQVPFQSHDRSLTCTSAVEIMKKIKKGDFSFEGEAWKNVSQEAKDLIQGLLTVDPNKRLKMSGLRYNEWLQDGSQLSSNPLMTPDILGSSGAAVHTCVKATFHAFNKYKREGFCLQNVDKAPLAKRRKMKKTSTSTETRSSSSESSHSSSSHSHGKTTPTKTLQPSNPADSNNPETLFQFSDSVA
Chain of UniProt Q99643 (Q99643 whole entry, looked up): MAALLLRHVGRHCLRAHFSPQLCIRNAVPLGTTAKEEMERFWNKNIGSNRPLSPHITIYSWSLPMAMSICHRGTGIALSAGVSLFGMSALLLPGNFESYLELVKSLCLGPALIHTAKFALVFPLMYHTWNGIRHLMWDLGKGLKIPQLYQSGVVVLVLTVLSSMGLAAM

Compound in the experiment: c1cn2cc(-c3ccc4cn[nH]c4c3)nc(Nc3ccc(N4CCOCC4)cc3)c2n1 [entospletinib]
As to the kind of experiment: log2 fold change, soluble protein after heating vs DMSO (PISA); higher = thermal stabilisation; K562 cells, 10 uM, 30 min; active = over 0.2 and 3.5 SD of the protein, either way, in both replicates (recomputed). The method, boiled down:
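For each measurement, 10 μM compound was applied for 30 min to K562 cells at 2×10^6 cells/mL. Aliquots were heated for 3 min across 48°C-58°C, pooled, and extracted in PBS with 0.5% NP-40 at 4°C; the supernatant after 21,000xg for 90 min was soluble protein. This was quantified by TMTpro 16plex LC-MS/MS with channel sums equalised, and thermal stability was reported relative to control samples from duplicates, on a log2 fold-change scale.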
On to SDHAF2 (UniProt Q9NX18), for which the log2 fold change is 0.001.

With RPS6KA3 (UniProt P51812), the log2 fold change was 0.037. Regarding SCG3 (UniProt Q8WXD2), the log2 fold change was 0.091. Consider RPTOR (UniProt Q8N122), for which the log2 fold change is -0.048. RAB3GAP2 (UniProt Q9H2M9): the log2 fold change was 0.091. Regarding SCAF8 isoform 2 (UniProt Q9UPN6), the log2 fold change was -0.042. As for SH3PXD2B (UniProt A1X283), the figure is -0.131; as for RAD50 isoform 2 (UniProt Q92878), -0.02; as for SEPTIN5 (UniProt Q99719), -0.011. As for RAB3D (UniProt O95716), the figure is 0.004; as for RBM12 (UniProt Q9NTZ6), -0.055; as for RPS6KA5 (UniProt O75582), -0.094. Then S100A10 (UniProt P60903), with -0.102; and SCAMP2 (UniProt H3BUB6), with 0.154; and SACM1L (UniProt Q9NTJ5), with 0.004.

In the case of SEC31A (UniProt O94979), the log2 fold change is -0.119. With SETD3 (UniProt Q86TU7), the log2 fold change was 0.001. Consider RB1 (UniProt P06400), for which the log2 fold change is 0.037. Take SDHC (UniProt Q99643): the log2 fold change is 0.032.

On to RPS3 (UniProt E9PJN9), for which the log2 fold change is 0.2. As for RABGGTA (UniProt Q92696), the figure is -0.013; as for RAP2C (UniProt Q9Y3L5), 0.017.

Turning to RIOK2 (UniProt Q9BVS4), the log2 fold change is 0.105. As for SEC16A isoform 5 (UniProt O15027), the figure is 0.069. For the target RBMY1E (UniProt A6NEQ0), the log2 fold change was -0.057. As for RCN3 (UniProt Q96D15), the figure is -0.156; as for RBM17 (UniProt Q96I25), -0.007.

For the target RPL31 (UniProt P62899), the log2 fold change was 0.098. Take SAMSN1 isoform 3 (UniProt Q9NSI8): the log2 fold change was -0.058.

In the case of SLC12A5 (UniProt Q9H2X9), the log2 fold change was -0.081.

Take RNF2 (UniProt Q99496): the log2 fold change was -0.003. In the case of RIPK1 (UniProt Q13546), the log2 fold change is 0.135. As for RGS10 (UniProt O43665), the figure is -0.006; as for RALY (UniProt Q9UKM9), -0.001.

With RANBP2 (UniProt P49792), the log2 fold change is -0.009. As for SDC3 (UniProt O75056), the figure is -0.853 (active); as for RBM27 (UniProt Q9P2N5), 0.054.

The values are drawn from the supplement of paper PMC10849652.
